Inhibition data for 40 compounds are collected here from ChEMBL document CHEMBL1157539, “Thousands of chemical starting points for antimalarial lead identification” (Nature, 2010).

The test deals with HepG2. The experiment in a line: GSK_TCMDC: Percent inhibition of human HepG2 cell line. Test compounds present at 10uM. The format is functional.
`Cc1ccc2nc3c(cc(C(=O)NCc4ccccc4)c(=N)n3CCCn3ccnc3)c(=O)n2c1`: the Inhibition worked out at 10%.
As for `CN(C)C(=O)c1ccc(CN(Cc2ccc(OC(C)(C)C)cc2)Cc2ccc3c(c2)OCCO3)cc1`, the Inhibition is reported as 0%.
`Fc1ccc2[nH]c3c(NCCCN4CCOCC4)ncnc3c2c1` had an Inhibition of 14%.
The compound `Cc1sc(NC(=O)Cc2cccc(C(F)(F)F)c2)nc1-c1cccc(Cl)c1` displayed an Inhibition of 15%.
`O=C(N[C@@H](Cc1ccccc1)C(=O)NCCN1CCCCC1)c1ccc(O)c(-c2cccc(C(F)(F)F)c2)c1` came in with an Inhibition of 0%.
In the case of `COc1cccc2c(NN=Cc3cccc(F)c3)ccnc12`, the Inhibition is listed as 12%.
With `NC1CCCN(Cc2cccc(-c3ccc(-c4nc5ccccc5[nH]4)cc3)c2)C1.O=C(O)C(F)(F)F` (stereo not given) the figure was 25%; with `Cl.O=[N+]([O-])c1cccc(-c2nc3cc(C4=NC5CCCCC5N4)ccc3[nH]2)c1` (stereo not given), 4%.
With `Clc1ncnc2scc(-c3ccc(Br)cc3)c12` the figure was 0%.
For the compound `Cc1cc(N[C@@H](CC(C)C)C(=O)NCc2cccs2)nc(NCCc2ccccc2)n1.O=C(O)C(F)(F)F`, the Inhibition came out at 1%.
`O=S(=O)(NC1=NCCC1)c1cccc(Nc2nc(C(F)(F)F)nc3ccccc23)c1` showed an Inhibition of 6%.
`CCCCCN1CCCCC(NS(=O)(=O)c2ccc(C(=O)Nc3ccc(C(F)(F)F)cc3)cc2)C1.O=C(O)C(F)(F)F` (stereo not given): the Inhibition was found to be 34%.
For `Cc1cc(N(C)C)nc(Nc2ccc(NC(=O)c3c(F)cccc3F)cc2)n1`, the Inhibition turned out to be 50%.
In turn, `Br.NC1=NC2(CCCCC2)N(OCCCCCCC2CCCCC2)C(N)=N1` returned an Inhibition of 77%.
As for `C[C@H](Cc1ccc(OCCCCOc2ccc(C[C@@H](C)NC[C@H](O)c3cccc(Cl)c3)cc2)cc1)NC[C@H](O)c1cccc(Cl)c1`, the figure is 68%; as for `O=c1cnc2ccc(F)cc2n1CCN1CCC(NCc2cc(-c3ccccc3)cs2)CC1`, 0%; as for `Cc1[nH]c(C)c(-c2ccc(OCCSc3ccncc3)cc2)c(=O)c1Br`, 0%.
For `O=C(NCCNc1ccnc(Nc2ccc(F)cc2)n1)Nc1ccccc1F`, the Inhibition is on record as 22%.
As for `COc1ccc2[nH]c3ccccc3c(=O)c2c1`, the figure is 0%; as for `O=C(Nc1cccc(CN2CCCN(Cc3cccc(O)c3)CC2)c1)c1cc2ccccc2s1.O=C(O)C(F)(F)F`, 15%; as for `O=C1C[C@@H]([S+]([O-])Cc2nccs2)N1CCOCCCCCCc1ccc(Cl)cc1` (stereo not given in full), 0%.
`COc1ccc2nc(C)cc(Nc3ccc(Cl)c(Cl)c3)c2c1` had an Inhibition of 30%.
Turning to `Cc1ccc2c(OCCN3CCC(Cc4cc5c(cc4F)OCC(=O)N5)CC3)cc(F)cc2n1.Cl`, the Inhibition worked out at 27%.
`O=C(c1cc2ccccc2o1)N1CCc2cc3nccc(N4CCN5CCC[C@H]5C4)c3cc21` yielded an Inhibition of 62%.
The compound `COc1ccccc1NC(=O)OC(COc1ccc(N)cc1)CN1CC=C(c2ccccc2)CC1.O=C(O)C(F)(F)F` (stereo not given) registered an Inhibition of 16%.
In turn, `Cc1cc(Br)cnc1CCCCNc1cc(=O)c2ccccc2[nH]1.Cl` yielded an Inhibition of 0%.
With `COc1cc(Cc2cnc(N)nc2N)cc(OCCn2ccccc2=O)c1OC`, the Inhibition came out at 4%.
Compound `CN1CCCN(c2ccnc3cc4c(cc23)N(C(=O)c2ccc(Cl)cc2Cl)CC4)CC1.Cl` gave an Inhibition of 6%.
With `OC(CN1c2ccccc2Sc2ccccc21)CN(C1CCCCC1)C1CCCCC1` (stereo not given), the Inhibition was found to be 46%.
In turn, `CC(Cc1ccc(OCCCCOc2ccccc2)cc1)NCCc1ccc(Oc2ccccc2)cc1` (stereo not given) displayed an Inhibition of 99%.
As for `CNc1ccc(CNCc2ccc(-c3ccc(-c4nc5cccc(C)c5[nH]4)cc3)cc2)cc1.O=C(O)C(F)(F)F`, the Inhibition came out at 35%.
Compound `O=C(Nc1ccc(Cl)c(Cl)c1)Nc1cc(C(F)(F)F)ccc1Cl` yielded an Inhibition of 0%.
In turn, `CCCCN(Cc1cc(Cl)c(OC)c(OC)c1)c1ccc(C(O)(C(F)(F)F)C(F)(F)F)cc1.O=C(O)C(F)(F)F` had an Inhibition of 3%.
The compound `COc1cccc(CCN(Cc2ccccc2-c2ccc(CNC3CC(C)(C)NC(C)(C)C3)cc2)C(=O)NC2CCCCC2)c1.Cl` gave an Inhibition of 97%.
Compound `O=C(Nc1ccc(-c2ccc(-c3nc4ccccc4[nH]3)s2)cc1)c1ccncc1` came in with an Inhibition of 21%.
As for `O=C(O)C(F)(F)F.OCCN1CCN(Cc2ccc(-c3ccc(-c4nc5cc(F)ccc5[nH]4)cc3)cc2)CC1`, the figure is 33%.
Turning to `CC(CCCC(=O)Nc1ccc(CC(C)NCCc2cccc(Cl)c2)cc1)NCCc1cccc(Cl)c1` (stereo not given), the Inhibition turned out to be 98%.
For the compound `Cl.Oc1cc(-c2nc(C3(CNCc4ccc(Cl)cc4)CCCCC3)[nH]c2-c2ccncc2)ccc1Cl`, the Inhibition was 35%.
For the compound `CCc1nc(N)nc(N)c1-c1ccc(F)cc1`, the Inhibition is listed as 52%.
With `O=C(CNC1CCCCC1)Nc1cccc(C(=O)Nc2cccc(C(F)(F)F)c2)c1.O=C(O)C(=O)O`, the Inhibition stood at 17%.

The Inhibition is the drop in the measured response relative to a control, in per cent. A high value points to strong suppression.
